From ChEMBL document CHEMBL3988442, “University of Dundee, Small-Polar-MMV Screening Library” (2021)
For part of these data: Entries with a potency or affinity are not part of this list.

Tests used:
Parameters in all cases: scale not given: direction of the effect not stated beside the values
[1] = biological target: Protein translocase subunit SecA (Escherichia coli (strain K12)) (UniProt P10408); experiment: Assay to Identify E. coli SecA ATPase Inhibitors; format: functional; conditions: 30 µM
[2] = biological target: T1, Ubiquitin-activating enzyme e1, putative (Leishmania donovani (strain BPK282A1)) (UniProt E9BSI1); experiment: Leishmania donovani Ubiquitin Activating Enzyme (LdE1); format: functional; conditions: 30 µM
T1 sequence (whole entry): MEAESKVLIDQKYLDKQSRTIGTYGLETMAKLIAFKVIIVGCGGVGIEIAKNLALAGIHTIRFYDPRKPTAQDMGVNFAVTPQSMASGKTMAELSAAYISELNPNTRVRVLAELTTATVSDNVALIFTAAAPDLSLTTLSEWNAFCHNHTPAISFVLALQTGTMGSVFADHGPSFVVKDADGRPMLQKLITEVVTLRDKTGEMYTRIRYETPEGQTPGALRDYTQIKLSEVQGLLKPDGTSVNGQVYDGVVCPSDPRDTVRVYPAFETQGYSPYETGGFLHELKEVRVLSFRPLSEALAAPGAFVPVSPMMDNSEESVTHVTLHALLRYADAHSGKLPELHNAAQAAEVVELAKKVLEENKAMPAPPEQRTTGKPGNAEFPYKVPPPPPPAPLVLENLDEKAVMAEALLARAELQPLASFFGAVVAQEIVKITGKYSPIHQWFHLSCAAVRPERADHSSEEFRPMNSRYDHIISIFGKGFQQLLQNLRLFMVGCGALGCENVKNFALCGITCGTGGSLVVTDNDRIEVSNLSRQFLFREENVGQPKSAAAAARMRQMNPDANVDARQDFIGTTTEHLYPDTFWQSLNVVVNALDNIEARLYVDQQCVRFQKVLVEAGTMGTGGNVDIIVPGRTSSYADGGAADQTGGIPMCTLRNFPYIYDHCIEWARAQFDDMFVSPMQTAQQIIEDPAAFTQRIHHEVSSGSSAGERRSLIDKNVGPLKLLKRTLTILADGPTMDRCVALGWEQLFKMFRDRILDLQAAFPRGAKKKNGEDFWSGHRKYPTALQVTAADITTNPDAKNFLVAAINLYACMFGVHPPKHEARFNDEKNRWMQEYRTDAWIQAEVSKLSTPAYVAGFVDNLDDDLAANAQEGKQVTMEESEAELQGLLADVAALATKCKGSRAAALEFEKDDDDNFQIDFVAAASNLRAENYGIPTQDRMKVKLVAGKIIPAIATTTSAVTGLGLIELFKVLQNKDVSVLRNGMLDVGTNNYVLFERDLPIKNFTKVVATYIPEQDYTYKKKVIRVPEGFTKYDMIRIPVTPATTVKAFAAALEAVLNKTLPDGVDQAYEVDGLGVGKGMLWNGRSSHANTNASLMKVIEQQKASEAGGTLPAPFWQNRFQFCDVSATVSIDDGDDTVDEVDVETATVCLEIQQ

[3] = biological target: AMP-activated protein kinase, AMPK (Homo sapiens) (UniProt P54646+O43741+P54619+Q9UGJ0+Q9Y478+Q13131+Q9UGI9); experiment: AMP-dependent Kinase enzyme assay. An in vitro enzyme assay that detects ADP turnover that is directly proportional to AMPK activity. This uses naive AMPK that is activated during the assay with MK-8722; format: functional; conditions: 30 µM
[4] = biological target: Sialic acid-binding Ig-like lectin 9 (Homo sapiens) (UniProt Q9Y336); experiment: Hs-Siglec9 ALPHAscreen SOP 20170721; conditions: 10 µM
Trypanosoma cruzi = experiment: Trypanosoma cruzi phosphomannomutase and mannose-1-phosphate guanylyltransferase assay; format: functional; conditions: 10 µM
[5] = biological target: T2, Arginase-2, mitochondrial (Homo sapiens) (UniProt P78540); experiment: in vitro enzyme assay to detect the production of urea directly proportional to the activity of Arginase II; format: functional; conditions: 33.3 µM; note: in the data most compounds retested in dose-response had high values
T2 sequence (whole entry): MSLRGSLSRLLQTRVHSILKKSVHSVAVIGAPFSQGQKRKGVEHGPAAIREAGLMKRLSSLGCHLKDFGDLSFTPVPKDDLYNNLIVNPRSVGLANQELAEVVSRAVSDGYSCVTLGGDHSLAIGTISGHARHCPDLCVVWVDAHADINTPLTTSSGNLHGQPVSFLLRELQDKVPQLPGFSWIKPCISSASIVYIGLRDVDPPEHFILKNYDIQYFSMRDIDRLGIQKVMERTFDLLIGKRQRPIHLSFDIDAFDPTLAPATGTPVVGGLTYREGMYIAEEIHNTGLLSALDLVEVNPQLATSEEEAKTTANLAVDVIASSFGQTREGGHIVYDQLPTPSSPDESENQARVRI

[6] = biological target: T3, Proteasome subunit beta (Trypanosoma cruzi) (UniProt O96673); experiment: Trypanosoma cruzi proteasome chymotrypsin-like activity (TcProtChymo) assay.; note: in the data most compounds retested in dose-response had high values; format: functional; conditions: 9.37 µM
T3 sequence (whole entry): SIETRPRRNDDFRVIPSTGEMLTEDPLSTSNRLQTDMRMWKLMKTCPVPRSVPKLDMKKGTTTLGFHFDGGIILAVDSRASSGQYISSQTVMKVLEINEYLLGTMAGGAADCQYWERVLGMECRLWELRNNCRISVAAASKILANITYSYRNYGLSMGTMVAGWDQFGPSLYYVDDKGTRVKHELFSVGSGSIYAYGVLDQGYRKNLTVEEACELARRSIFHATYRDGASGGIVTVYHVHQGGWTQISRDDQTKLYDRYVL

Homo sapiens = species: Homo sapiens; experiment: To identify inhibition of the IFN signalling (Jak-Stat) pathway via expression of an eGFP reporter gene under the control of an IFN-stimulated response element (ISRE) containing MxA promoter.; format: functional; conditions: 30 µM
[7] = biological target: T4, Tyrosyl-tRNA synthetase, putative (Trypanosoma cruzi (strain CL Brener)) (UniProt Q4DSP6); experiment: Trypanosoma cruzi tyrosyl tRNA synthetase (TcYRS) _High Tyrosine SOP; format: functional; conditions: 30 µM; note: in the data most compounds retested in dose-response had high values
T4 sequence (whole entry): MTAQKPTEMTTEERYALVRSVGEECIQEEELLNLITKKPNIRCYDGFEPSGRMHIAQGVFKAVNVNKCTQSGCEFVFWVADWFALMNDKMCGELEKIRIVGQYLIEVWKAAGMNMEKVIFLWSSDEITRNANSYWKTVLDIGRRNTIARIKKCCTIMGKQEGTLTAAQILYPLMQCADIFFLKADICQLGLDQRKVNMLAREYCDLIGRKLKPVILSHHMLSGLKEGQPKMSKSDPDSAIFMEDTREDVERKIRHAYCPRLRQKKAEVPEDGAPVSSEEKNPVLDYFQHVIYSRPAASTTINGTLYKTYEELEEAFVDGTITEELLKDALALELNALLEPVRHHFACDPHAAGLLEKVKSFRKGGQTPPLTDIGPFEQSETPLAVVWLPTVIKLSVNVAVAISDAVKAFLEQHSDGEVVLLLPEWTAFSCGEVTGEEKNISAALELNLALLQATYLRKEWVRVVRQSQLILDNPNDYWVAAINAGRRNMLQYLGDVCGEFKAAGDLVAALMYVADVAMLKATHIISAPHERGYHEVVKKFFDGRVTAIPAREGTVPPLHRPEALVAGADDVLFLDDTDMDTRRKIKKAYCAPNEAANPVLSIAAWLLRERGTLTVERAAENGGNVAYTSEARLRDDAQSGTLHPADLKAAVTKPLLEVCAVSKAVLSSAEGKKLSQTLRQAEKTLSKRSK

[8] = biological target: T4, Tyrosyl-tRNA synthetase, putative (Trypanosoma cruzi (strain CL Brener)); experiment: Trypanosoma cruzi tyrosyl tRNA synthetase (TcYRS) SOP; format: functional; conditions: 30 µM
[9] = biological target: Chromo domain-containing protein 1 (Saccharomyces cerevisiae (strain ATCC 204508 / S288c) (Baker's yeast)) (UniProt P32657); experiment: ScCHD-1 Enzyme Inhibition Assay; format: functional; conditions: 30 µM; note: in the data most compounds retested in dose-response had high values
Chromo domain-containing protein 1 (Saccharomyces cerevisiae (strain ATCC 204508 / S288c) (Baker's yeast)), sequence (P32657 whole entry, the tested form may be a part): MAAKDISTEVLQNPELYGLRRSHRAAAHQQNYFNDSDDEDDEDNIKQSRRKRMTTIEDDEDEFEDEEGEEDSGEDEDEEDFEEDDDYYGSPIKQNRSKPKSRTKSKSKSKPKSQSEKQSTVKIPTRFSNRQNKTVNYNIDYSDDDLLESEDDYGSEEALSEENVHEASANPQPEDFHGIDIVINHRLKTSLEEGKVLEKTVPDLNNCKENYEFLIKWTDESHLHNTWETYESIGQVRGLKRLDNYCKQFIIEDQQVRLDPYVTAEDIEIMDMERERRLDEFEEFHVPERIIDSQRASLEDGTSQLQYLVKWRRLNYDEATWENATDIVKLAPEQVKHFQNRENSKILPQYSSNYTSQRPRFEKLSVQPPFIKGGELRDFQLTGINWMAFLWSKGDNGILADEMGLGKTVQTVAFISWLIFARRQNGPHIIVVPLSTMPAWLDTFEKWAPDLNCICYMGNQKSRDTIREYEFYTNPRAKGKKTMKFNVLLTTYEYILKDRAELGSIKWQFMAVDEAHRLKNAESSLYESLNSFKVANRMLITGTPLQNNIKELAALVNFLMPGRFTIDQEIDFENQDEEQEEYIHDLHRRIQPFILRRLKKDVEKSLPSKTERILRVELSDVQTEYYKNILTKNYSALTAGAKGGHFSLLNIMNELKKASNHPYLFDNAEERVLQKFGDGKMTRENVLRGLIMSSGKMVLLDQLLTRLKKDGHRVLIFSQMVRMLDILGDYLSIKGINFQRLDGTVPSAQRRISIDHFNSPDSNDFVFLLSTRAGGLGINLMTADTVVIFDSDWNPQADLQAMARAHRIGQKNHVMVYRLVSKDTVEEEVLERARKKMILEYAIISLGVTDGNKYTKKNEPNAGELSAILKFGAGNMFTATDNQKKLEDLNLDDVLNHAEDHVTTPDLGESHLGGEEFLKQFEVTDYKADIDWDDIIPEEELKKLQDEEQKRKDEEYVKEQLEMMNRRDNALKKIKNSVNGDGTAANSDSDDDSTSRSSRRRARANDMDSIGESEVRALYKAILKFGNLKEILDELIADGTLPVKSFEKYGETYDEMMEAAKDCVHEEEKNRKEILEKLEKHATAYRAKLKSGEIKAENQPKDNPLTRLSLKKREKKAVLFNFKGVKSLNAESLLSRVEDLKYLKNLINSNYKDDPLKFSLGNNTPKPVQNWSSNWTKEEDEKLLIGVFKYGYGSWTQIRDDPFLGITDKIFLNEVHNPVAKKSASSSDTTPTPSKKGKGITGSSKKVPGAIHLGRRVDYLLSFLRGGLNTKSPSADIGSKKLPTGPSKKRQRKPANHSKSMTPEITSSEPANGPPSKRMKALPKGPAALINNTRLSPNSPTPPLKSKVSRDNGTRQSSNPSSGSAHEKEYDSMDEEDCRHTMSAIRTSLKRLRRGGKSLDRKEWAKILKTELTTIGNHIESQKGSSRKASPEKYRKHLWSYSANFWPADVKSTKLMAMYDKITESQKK

Sialic acid-binding Ig-like lectin 9 (Homo sapiens), sequence (Q9Y336 whole entry): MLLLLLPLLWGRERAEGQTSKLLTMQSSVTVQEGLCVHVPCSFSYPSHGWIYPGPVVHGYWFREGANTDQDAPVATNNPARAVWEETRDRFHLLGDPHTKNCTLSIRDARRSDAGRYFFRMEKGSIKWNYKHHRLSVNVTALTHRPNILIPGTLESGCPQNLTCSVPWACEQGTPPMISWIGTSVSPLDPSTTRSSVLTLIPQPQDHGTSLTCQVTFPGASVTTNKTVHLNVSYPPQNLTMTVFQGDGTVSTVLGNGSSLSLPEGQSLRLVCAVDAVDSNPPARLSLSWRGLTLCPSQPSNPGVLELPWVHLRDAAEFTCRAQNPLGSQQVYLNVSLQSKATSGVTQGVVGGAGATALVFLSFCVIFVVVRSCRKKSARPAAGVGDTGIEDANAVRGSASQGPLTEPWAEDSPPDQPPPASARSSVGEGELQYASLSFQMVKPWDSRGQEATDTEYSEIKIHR
Protein translocase subunit SecA (Escherichia coli (strain K12)), sequence (P10408 whole entry): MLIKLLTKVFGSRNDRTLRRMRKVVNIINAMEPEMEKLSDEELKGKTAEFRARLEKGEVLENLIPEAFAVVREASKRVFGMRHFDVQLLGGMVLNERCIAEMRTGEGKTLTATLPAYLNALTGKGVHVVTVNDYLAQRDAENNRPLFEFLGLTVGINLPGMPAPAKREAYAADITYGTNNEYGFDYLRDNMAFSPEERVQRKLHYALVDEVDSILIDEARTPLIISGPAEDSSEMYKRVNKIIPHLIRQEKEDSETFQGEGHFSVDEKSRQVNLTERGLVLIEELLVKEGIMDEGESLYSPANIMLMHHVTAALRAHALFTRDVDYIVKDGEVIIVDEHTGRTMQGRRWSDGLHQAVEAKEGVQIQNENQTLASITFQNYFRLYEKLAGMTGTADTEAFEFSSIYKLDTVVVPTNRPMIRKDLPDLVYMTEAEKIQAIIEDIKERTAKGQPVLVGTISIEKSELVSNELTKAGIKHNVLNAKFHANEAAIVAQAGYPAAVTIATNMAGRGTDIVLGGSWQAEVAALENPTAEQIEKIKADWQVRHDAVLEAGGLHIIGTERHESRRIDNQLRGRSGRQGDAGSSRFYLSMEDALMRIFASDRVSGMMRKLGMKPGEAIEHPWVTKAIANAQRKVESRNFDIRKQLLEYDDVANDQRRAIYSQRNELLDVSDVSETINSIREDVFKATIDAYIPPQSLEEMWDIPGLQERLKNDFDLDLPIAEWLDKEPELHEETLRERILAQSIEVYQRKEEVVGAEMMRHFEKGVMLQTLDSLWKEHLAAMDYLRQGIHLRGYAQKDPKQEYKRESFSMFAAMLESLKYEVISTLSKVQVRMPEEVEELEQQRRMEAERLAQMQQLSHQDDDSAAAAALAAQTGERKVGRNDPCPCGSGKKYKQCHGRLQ

SMILES	Percent Effect [1] [%]	Percent Effect [2] [%]	Percent Effect [3] [%]	Percent Effect [4] [%]	Percent Effect (Trypanosoma cruzi) [%]	Percent Effect [5] [%]	Percent Effect [6] [%]	Percent Effect (Homo sapiens) [%]	Percent Effect [7] [%]	Percent Effect [8] [%]	Percent Effect [9] [%]
COc1ccc2c(c1)C1(CCN(Cc3ccoc3)CC1)N(C)CC2	-1.9	5.2	2.57	3.45	-0.0986	-7.1	20	-0.746	-1.06	8.97	-9.11
Cc1nn(C)c(N(C)C)c1CNC1CCOc2c(F)cccc21 (centres undefined)	-6.1	5.26	-2.48	4.77	-6.01	0.766	8.02	9.98	6.37	4.88	2.09
COc1ccc(Cl)cc1NCC(=O)NCCNc1cnccn1	-3.85	-5.41	2.13	13.2	-2.17	-2.4	3.96	-1.56	4.43	13.6	-3.88
O=C1NCCN1C1CCN(Cc2ccccn2)CC1	-1.85	0	-5.58	1.53	-2.12	1.91	8.62	0.116	3.7	2.44	-3.18
c1ccc2oc(CCCN3CCCC3Cn3cncn3)nc2c1 (centres undefined)	-1.49	0	0.485	12.2	-1.02	3.51	5.92	13.6	7.92	6.1	7.47
O=C(c1ccccn1)N1C[C@@H]2CC[C@H](C1)N(C(=O)CCc1cccs1)C2	-6.27	5.2	2.15	9.38	6.59	-74.5	13.1	-10.3	3.23	8.64	2.24
O=C(c1cnccn1)N1CCN(Cc2ccncc2)c2ncccc2C1	-1.27	0	2.52	4.53	-1.54	-20.2	2.73	-10.5	2.08	2.5	-3.2
CC(=O)N1CCCCC1c1cc(CO)[nH]n1 (centres undefined)	-1.55	1.35	7	5.31	1.78	2.09	12.3	10.5	3.23	6.49	9.52
CCc1nc(CN2CCCN(c3ncnc4ccccc34)CC2)no1	0.435	13	-3.4	2.9	4.03	-12.4	18.3	74.7	3.23	16.1	-2.22
